# Test results taken from PubChem BioAssay (NCATS).
# Where “and” joins values, the source holds several entries; their conditions need not be identical. Equal values may be shown once. Inconclusive results are not listed. A call without a number means that no potency is given here. Calls of active or inactive are those of the source. Unless noted, the call rests on the fitted dose curve; in most records, active means well fitted curve in the direction sought with a large enough effect; inconclusive means small, poorly fitted or top-dose-only effect, or another doubt; inactive means no such curve, though single readings can be large; an effect the other way counts as inactive or inconclusive.
# Columns and labels:
# [1] = molecular target: alpha-glucosidase (Oryza sativa, rice) (UniProt Q653V4); assay: Counterscreen for Glucocerebrosidase Inhibitors: qHTS Assay for Rice alpha-Glucosidase at pH 5.0 (AID 997); conditions: rice alpha-glucosidase enzyme activity; series mostly up to 76.9 µM
# In short: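 Rice alpha-glucosidase (4 nM final) with 400 uM 4-methylumbelliferyl-alpha-D-glucopyranoside in citrate buffer pH 5.0, 20 min at room temperature, stopped at pH 10; fluorescence 365/440 nm, compounds 0.7 nM–77 uM, AC50 from Hill fits.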
# [2] = Validation of Assay for Modulators of Lamin A Splicing (AID 1459; active means well fitted curve in the direction sought with a large enough effect in the signal ratio; the % refers to the signal ratio;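 further: cells exposed to compound for two days before reading; ratio rise marks activators and ratio drop marks inhibitors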); conditions: Lamin A splicing dual RFP/GFP fluorescence reporter; series mostly up to 9.22 µM
# In short: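 Splicing correction read as GFP (500-530 nm) over DsRed2 (575-640 nm) object intensity after 48 h compound exposure of reporter HeLa S3 clones (600 cells/well, 2% FBS medium); ancitabine and cycloheximide titrations, 0.5% DMSO as vehicle.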
# [3] = molecular target: DNA repair nuclease/redox regulator APEX1 (Homo sapiens) (UniProt P27695); assay: qHTS Validation Assay for Inhibitors of the Human Apurinic/apyrimidinic Endonuclease 1 (APE1) (AID 1705; further: potency means the concentration at half of the fitted maximal effect); conditions: purified APE1 endonuclease activity, fluorescence, titration; series mostly up to 57.1 µM
# In short: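 Activity read as rising fluorescence (598 nm emission, 525 nm excitation) from incision of a TAMRA/BHQ-2 duplex carrying a THF abasic site (50 nM). Compound and enzyme sat 15 min at RT before substrate start; signal change between first and third 60-s reads.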
# [4] = Counterscreen for APE1 Inhibitors: Fluorescent Dye Displacement Validation Assay (AID 1707); conditions: fluorescent dye displacement from DNA; series mostly up to 57.1 µM; further: potency means the concentration at half of the fitted maximal effect
# In short: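 Thiazole Orange (250 nM) bound to 50 nM TAMRA-labelled dsDNA with tetrahydrofuran abasic site; displacement by DNA-binding compounds lowers fluorescence. Buffer 50 mM Tris-HCl pH 7.5, 50 mM NaCl, 2 mM MgCl2, 0.01% Tween-20; endpoint read at 480/540 nm.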
# [5] = molecular target: Endonuclease 4 (Escherichia coli (strain K12)) (UniProt P0A6C1); assay: Counterscreen for APE1 Inhibitors: qHTS Validation Assay for Inhibitors of Endonuclease IV (AID 1708); further: potency means the concentration at half of the fitted maximal effect; conditions: E. coli endonuclease IV, DNA cleavage fluorescence; series mostly up to 57.1 µM
# In short: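 E. coli EndoIV at 2 nM final, preincubated 15 min at room temperature with compound, then 50 nM TAMRA/BHQ-2 THF abasic-site duplex added. Buffer: 50 mM Tris-HCl pH 7.5, 50 mM NaCl, 2 mM MgCl2, 1 mM DTT, 0.01% Tween-20. Kinetic fluorescence increase, third minus first read.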
# [6] = qHTS for differential inhibitors of proliferation of Plasmodium falciparum line 7G8 (AID 1815); conditions: Plasmodium falciparum 7G8 proliferation inhibition; series mostly up to 28.7 µM;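 further: parasite growth measured after three days of incubation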
# [7] = qHTS for differential inhibitors of proliferation of Plasmodium falciparum line D10 (AID 1877); conditions: series mostly up to 28.7 µM;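 further: parasites grown with compound for 72 h before DNA staining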
# [8] = qHTS for differential inhibitors of proliferation of Plasmodium falciparum line HB3 (AID 1886); conditions: Potency: Plasmodium falciparum HB3 proliferation inhibition; series mostly up to 28.7 µM;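 further: parasites grown with compound for 72 h before SYBR Green readout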
# [9] = molecular target: Ferritin light chain (Equus caballus) (UniProt P02791); assay: qHTS Validation Assay for Identification of Novel General Anesthetics (AID 2323); conditions: horse apoferritin, anesthetic-site fluorescent probe displacement; series mostly up to 76.9 µM
# In short: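 Competitive displacement of the profluorescent anesthetic 1-AMA (50% saturated, PBS) from 10 uM apoferritin, 10 min, room temperature. Activity is normalized 380/535 nm fluorescence; concentration-response fitted with a four-parameter Hill equation.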
# [10] = test system: Zika virus NS2B-NS3 protease (linked); assay: 384 well plate NINDS AMC confirmatory qHTS for Zika virus inhibitors (AID 1347163); conditions: Recombinant NS2B-NS3 protease, Ac-VKTGKR-AMC fluorescence; series mostly up to 1 mM; further: potency means the concentration at half of the fitted maximal effect; nearly all actives have a fitted effect of over 50% in size
# In short: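 Linked NS2B-NS3 protease (final 5 nM, 30 nM or 60 nM) was preincubated with compounds (final up to 1 mM) for ~15 minutes. Ac-VKTGKR-AMC substrate (final 30 microM) then reacted for 25 minutes at room temperature in the dark. Fluorescence (ex 355/em 460 nm) was normalized to no-enzyme and no-inhibitor controls.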
# [11] = test system: Zika virus NS2B-NS3 protease (linked construct); assay: 384 well plate NINDS Rhodamine confirmatory qHTS for Zika virus inhibitors (AID 1347164); conditions: rhodamine-110 peptide substrate fluorescence; series mostly up to 1 mM;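 further: fluorescence from protease cleavage of Ac-LKRR-rhodamine 110 substrate; potency means the concentration at half of the fitted maximal effect; nearly all actives have a fitted effect of over 65% in size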
# In short: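 Fluorescence at 485/538 nm was measured 25 minutes after adding 10 microM Ac-LKRR-Rd substrate, in the dark at room temperature. The protease (5, 30 or 60 nM final) had been preincubated ~15 minutes with compound; aprotinin as control.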
# [12] = NCATS anti-infectives library activity on HEK293 viability as a counter-qHTS vs the C. elegans viability qHTS (AID 1745854); conditions: HEK293 viability counter-screen; series mostly up to 41.8 µM;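 further: HEK293 cells exposed to compounds for 24 hr before the viability read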
# In short: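 Compounds were acoustically plated (several concentrations, 1:5, final up to 41.7 uM), then 1500 HEK293 cells added per well and incubated 24 hr at 37C, 5% CO2. CellTiter-Glo was added and luminescence read after 10 min.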
# [13] = molecular target: Phospholipid hydroperoxide glutathione peroxidase GPX4 (Homo sapiens) (UniProt P36969); assay: Primary qHTS Assay for Inhibitors of Recombinant Selenoprotein Glutathione Peroxidase 4 (GPX4) (AID 1845192); conditions: recombinant GPX4, GR-coupled NADPH fluorescence, 15 min; series mostly up to 50 µM; further: nearly all actives have a fitted effect of over 65% in size
# In short: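 GR-coupled assay: recombinant GPX4 preincubated 30 min with compound at room temperature; final 200 nM GPX4, 1 mM GSH, 0.5 mM cumene hydroperoxide, 0.5 mM NADPH, 100 nM GR, 0.01% BSA, pH 7.5 Tris. NADPH fluorescence (340/450 nm) read at 0 and 15 min.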
# [14] = molecular target: Cytochrome P450 2C19 (Homo sapiens) (UniProt P33261); assay: qHTS Assay for Inhibitors and Substrates of Cytochrome P450 2C19 (AID 899); conditions: recombinant CYP2C19, luciferin-H EGE luminescence; series mostly up to 57.1 µM; further: potency means the concentration at half of the fitted maximal effect; nearly all actives have a fitted effect of over 60% in size
# In short: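 Luminescent read-out of luciferin formed from Luciferin-H EGE (10uM, equal to KM). Enzyme 5nM in 50mM KPO4; compound added, 10 min at 37C, then NADPH regenerating system for 60 min at 37C. Full inhibition defined by 57uM ketoconazole.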
# Sequence of DNA repair nuclease/redox regulator APEX1 (Homo sapiens) (P27695 whole entry, looked up): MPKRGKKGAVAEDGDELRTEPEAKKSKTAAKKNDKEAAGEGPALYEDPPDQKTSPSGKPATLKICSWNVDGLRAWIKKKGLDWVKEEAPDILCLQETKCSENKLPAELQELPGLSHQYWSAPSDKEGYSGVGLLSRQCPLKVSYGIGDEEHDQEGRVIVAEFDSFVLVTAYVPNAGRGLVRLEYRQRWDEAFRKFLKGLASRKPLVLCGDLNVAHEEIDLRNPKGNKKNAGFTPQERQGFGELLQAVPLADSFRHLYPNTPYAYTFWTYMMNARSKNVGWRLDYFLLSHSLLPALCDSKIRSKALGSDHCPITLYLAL
# Sequence of Phospholipid hydroperoxide glutathione peroxidase GPX4 (Homo sapiens) (P36969 whole entry, looked up): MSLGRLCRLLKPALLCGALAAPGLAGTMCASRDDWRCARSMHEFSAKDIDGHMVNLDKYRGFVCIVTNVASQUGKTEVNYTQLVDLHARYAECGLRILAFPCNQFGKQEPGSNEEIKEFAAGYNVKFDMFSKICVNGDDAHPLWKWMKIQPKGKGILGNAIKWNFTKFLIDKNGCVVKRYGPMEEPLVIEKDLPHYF
# Sequence of Ferritin light chain (Equus caballus) (P02791 2-175 limits assumed): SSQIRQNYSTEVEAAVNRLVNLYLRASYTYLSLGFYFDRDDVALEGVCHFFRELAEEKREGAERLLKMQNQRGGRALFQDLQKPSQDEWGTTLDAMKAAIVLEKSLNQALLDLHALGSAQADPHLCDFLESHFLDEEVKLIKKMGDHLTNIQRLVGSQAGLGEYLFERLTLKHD
# Sequence of Cytochrome P450 2C19 (Homo sapiens) (P33261 whole entry, looked up): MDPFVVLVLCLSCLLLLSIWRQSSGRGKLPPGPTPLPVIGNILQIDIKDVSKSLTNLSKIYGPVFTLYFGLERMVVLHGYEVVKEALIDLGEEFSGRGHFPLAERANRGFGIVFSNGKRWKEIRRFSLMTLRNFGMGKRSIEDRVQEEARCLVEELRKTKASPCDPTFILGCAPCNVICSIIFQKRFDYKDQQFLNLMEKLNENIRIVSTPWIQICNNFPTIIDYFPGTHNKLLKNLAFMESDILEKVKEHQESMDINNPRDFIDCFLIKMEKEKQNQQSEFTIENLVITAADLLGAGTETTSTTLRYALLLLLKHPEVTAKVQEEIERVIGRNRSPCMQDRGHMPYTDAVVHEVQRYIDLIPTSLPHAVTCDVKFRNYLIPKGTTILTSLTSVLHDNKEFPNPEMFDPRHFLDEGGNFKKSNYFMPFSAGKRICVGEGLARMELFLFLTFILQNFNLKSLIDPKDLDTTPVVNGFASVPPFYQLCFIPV
smiles,measurement,setting,value
O=C(Nc1cc(C(=O)Nc2ccc(S(=O)(=O)O)cc2S(=O)(=O)O)cc(C(=O)Nc2ccc(S(=O)(=O)O)cc2S(=O)(=O)O)c1)Nc1cc(C(=O)Nc2ccc(S(=O)(=O)O)cc2S(=O)(=O)O)cc(C(=O)Nc2ccc(S(=O)(=O)O)cc2S(=O)(=O)O)c1,outcome,[1],inactive
same,outcome,[2],inactive
same,Potency,[3],2.51 µM (active)
same,Potency,[4],4.47 µM (active)
same,Potency,[5],6.31 µM (active)
same,Potency,[6],inactive
same,Potency,[7],inactive
same,Potency,[8],inactive
same,outcome,[9],inactive
same,Potency,[10],8.91 µM (active) and 7.08 µM (active)
same,Potency,[11],3.55 µM (active) and 3.16 µM (active)
COc1c(O)cc2oc(-c3ccccc3)cc(=O)c2c1O,outcome,[12],inactive
CC1(C)CC[C@]2(C(=O)O)CC[C@]3(C)C(=CC[C@@H]4[C@@]5(C)C[C@@H](O)[C@H](O)C(C)(C)[C@@H]5CC[C@]43C)[C@@H]2C1,outcome,[12],inactive
same,Potency,[13],inactive
CCCN=C(N)NCCC[C@H](N)C(=O)O,Potency,[14],2 µM (active)
C[C@@H](CCc1ccc(O)cc1)NCCc1ccc(O)c(O)c1,outcome,[1],inactive
